Results on 52 compounds are retold here after PubChem BioAssay AID927 (National Center for Advancing Translational Sciences (NCATS), 2007).

In all, about 60,000 compounds went through this assay and about 65 (0.1%) were called active. A call without a number means that no potency is given here. This excerpt belongs to a sample that is enriched for actives. A number with no mark means an inactive call. Calls come from the whole dose curve; as a rule, active = well fitted inhibition curve with a large enough effect; inconclusive = small, poorly fitted or top-dose-only effect; inactive = no such curve, though single readings can be large or run the other way.

Sequence of Ubiquitin carboxyl-terminal hydrolase 2 (Homo sapiens) (O75604 whole entry, looked up): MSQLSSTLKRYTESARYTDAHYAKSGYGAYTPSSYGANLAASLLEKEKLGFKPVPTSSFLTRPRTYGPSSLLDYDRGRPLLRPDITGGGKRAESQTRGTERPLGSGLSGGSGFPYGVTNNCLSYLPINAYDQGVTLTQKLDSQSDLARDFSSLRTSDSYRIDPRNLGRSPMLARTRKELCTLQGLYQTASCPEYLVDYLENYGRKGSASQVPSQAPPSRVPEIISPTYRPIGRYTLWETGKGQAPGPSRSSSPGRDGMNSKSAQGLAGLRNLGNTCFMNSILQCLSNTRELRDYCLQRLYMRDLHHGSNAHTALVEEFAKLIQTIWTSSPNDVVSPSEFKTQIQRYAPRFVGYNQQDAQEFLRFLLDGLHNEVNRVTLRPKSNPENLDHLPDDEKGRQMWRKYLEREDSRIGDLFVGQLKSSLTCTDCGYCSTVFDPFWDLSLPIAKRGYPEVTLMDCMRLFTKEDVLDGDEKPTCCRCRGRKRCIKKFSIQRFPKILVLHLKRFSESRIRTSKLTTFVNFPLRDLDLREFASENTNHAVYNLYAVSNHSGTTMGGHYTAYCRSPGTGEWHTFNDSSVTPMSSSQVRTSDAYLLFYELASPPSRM

The target of the assay is Ubiquitin carboxyl-terminal hydrolase 2 (Homo sapiens) (UniProt O75604). Description: qHTS Assay for Inhibitors of Ubiquitin-specific Protease USP2a. Note: nearly all actives have a fitted effect of over 60% in size. The conditions noted are these: USP2a enzymatic assay; Potency: qHTS inhibition; series mostly up to 38.3 µM. The source says:
NIH Molecular Libraries Screening Centers Network [MLSCN]
NIH Chemical Genomics Center [NCGC]
PI Name: Nicholson, Ben. Progenra Inc, Malvern, PA
Homeostasis of cellular proteins is maintained through a combination of synthesis and degradation. The pathway that accounts for the majority of protein degradation is the ubiquitin-proteasomal pathway. Ubiquitin (Ub) is highly conserved in all cells and the generation of a multi-Ub chain typically targets proteins for degradation by the proteasome. However, ubiquitination is highly reversible and dynamic. Deubiquitination, the reverse process, is catalyzed through the action of enzymes referred to as isopeptidases or deubiquitinating enzymes (DUBs). This group of enzymes is collectively responsible for maintaining adequate pools of free ubiquitin and regulating the ubiquitination status of cellular proteins. The class of DUBs referred to as the ubiquitin-specific proteases (USP) family functions endoproteolytically to cleave Ub chains from a wide range of protein substrates. USP2a deubiquitinates fatty acid synthase (FASN) which has recently been identified as an emerging oncology target. To identify inhibitors of USP2a a cell-free assay was employed.
The reporter enzyme chosen is phospholipase A2 (PLA2), which has an absolute requirement for a free amino terminus. Thus, fusion of a UBL to the N-terminus of PLA2 inactivates PLA2. When the UBL-PLA2 reporter enzyme is cleaved by USP2, the activated reporter can subsequently act on its substrate, which is the commercially available NBD C6-HPC (Invitrogen). Thus, this coupled assay gives a fluorescent read-out, which is generated through the cleavage of the PLA2 reporter enzyme. The assay, developed by Progenra, Inc. uses Ub-PLA2 and USP2a at near equal and low (nM) amounts and has been licensed for sale by LifeSensors, Inc. as the Ub-IsoPro1 kit.
NCGC Assay Protocol Summary:
The assay buffer, prepared fresh at the day of the assay, contains 20mM Tris-HCl pH 8.0, 2mM CaCl2, 2mM beta-Mercaptoethanol, 0.1% DMSO. 3ul of 40nM (20nM final) USP2 core, which is stored on ice, is dispensed into a medium-binding black solid Kalypsys 1,536 well plate using the Kalypsys dispenser. The assay plate is then pinned with 23nL compound with the Kalypsys pintool in columns 5-48. The controls are pinned as follows: column 1&2 two-fold dilutions of 2M NEM in duplicate; column 3 DMSO; column 4 2M NEM (final concentration 38.2mM). The assay plate is incubated at RT for 30min. Subsequently, 3uL of 40nM (20nM final) Ub-PLA2 and 40uM (20uM final) NBD C6-HPC (stored on ice and protected from light) were dispensed into the plate using the Kalypsys dispenser. Plates were read immediately (0 Hour) on an Envision (Perkin Elmer) plate reader using the following wavelengths Ex 460nm /Em 535nm. Then, the assay plates were incubated for 2.5 hours and read again on the Envision using the same settings
Data were normalized to the to AC100 inhibition (NEM). Concentration-response curves were fitted to the normalized data and the concentration-response curves were then classified based on curve quality (r2), response magnitude and degree of measured activity. The time zero reading was used to flag fluorescence artifacts.
Keywords: ubiquitination, deubiquitination, proteases, profluorescent, MLSMR, MLSCN, NIH Roadmap, qHTS, NCGC
(In general: In qHTS, concentration-response curves come from the screen itself.)
Regarding `Cc1nn(C)c(C)c1S(=O)(=O)N1CCc2ccccc21`, the activity change, negative = inhibition result is “inactive”.

Take `COc1ccc(CNC2CCCCC2)cc1`: the activity change, negative = inhibition entry is “inactive”.

For the compound `O=C(NC1CCN(Cc2ccccc2)CC1)c1ccccc1F`, the activity change, negative = inhibition entry is “inactive”.

As to `Cc1nnc(SCCCn2c(N3CCCCC3)nc3c2c(=O)[nH]c(=O)n3C)s1`, the activity change, negative = inhibition entry was “inactive”.

Take `O/N=C1\CC2(Cc3nonc31)OCCO2`: the activity change, negative = inhibition result was “inactive”.

On to `Nc1nc2[nH]c(=O)c(=O)[nH]c2c(=O)[nH]1`, for which the activity change, negative = inhibition result was “inactive”.

For the compound `O=C1NS(=O)(=O)c2ccccc21`, the activity change, negative = inhibition entry was “inactive”.

`CC(C)(O)CCC(O)[C@@](C)(O)C1CC[C@]2(O)C3=CC(=O)C4CC(O)C(O)C[C@]4(C)C3CC[C@]12C` (some centres not stated): the activity change, negative = inhibition entry was “inactive”.

As to `O=C(O)C1CCN1C1CCCCC1` (configuration not stated), the activity change, negative = inhibition entry was “inactive”.

Take `CS(=O)(=O)N1CCC2(CCN(c3ccncc3)CC2)CC1`: the activity change, negative = inhibition entry was “inactive”.

Turning to `CCC1(C)Cc2c(sc3nc4n(c(=O)c23)CCCS4)CO1` (configuration not stated), the activity change, negative = inhibition result is “inactive”.

`c1csc(-c2cn3c(n2)SCC3)c1`: the activity change, negative = inhibition entry was “inactive”.

Consider `Cc1ccc(N(C(=O)CC2NC(=O)NC2=O)C2(C(=O)NC3CCCC3)CCCCC2)cc1` (configuration not stated), for which the activity change, negative = inhibition entry was “inactive”.

As for `COc1ccc(CCC(=O)c2c(O)cc(OC3OC(CO)C(O)C(O)C3O[C@@H]3OC(C)C(O)C(O)C3O)cc2O)cc1O` (some centres not stated), the activity change, negative = inhibition entry is “inactive”.

For `CCC1CCCCN1C(=O)Nc1cccc(NC(=O)N2CCCCC2CC)c1` (configuration not stated), the activity change, negative = inhibition result was “inactive”.

As to `O=c1c(O)c(-c2ccc(O)cc2)oc2ccccc12`, the activity change, negative = inhibition entry was “inactive”.

For the compound `C/C(=C\C(=O)c1ccc(Br)cc1)N1CCCCC1`, the activity change, negative = inhibition entry was “inactive”.

For the compound `COc1c(C(C)C)oc2cc3oc(=O)ccc3cc12`, the activity change, negative = inhibition entry is “inactive”.

`CC1(C)CC(=O)C=C(NCCCN2CCCC2=O)C1`: the activity change, negative = inhibition result is “inactive”.

`CC(C)C1=CC2=CC[C@@H]3[C@](C)(CO)CCC[C@]3(C)C2CC1` (some centres not stated): the activity change, negative = inhibition entry is “inactive”.

Take `O=C(O)c1ccc(COCC(F)(F)F)cc1`: the activity change, negative = inhibition result is “inactive”.

Regarding `O=C(NCCCN1CCCCCC1)C1CC(=O)N(C2CCCC2)C1` (configuration not stated), the activity change, negative = inhibition entry is “inactive”.

On to `Cc1nnc(SCC(=O)NCCOc2ccc(Cl)cc2)n1-c1ccccc1`, for which the activity change, negative = inhibition result is “inactive”.

Turning to `CN1CCCC1CCO[C@@](C)(c1ccccc1)c1ccc(Cl)cc1` (some centres not stated), the activity change, negative = inhibition entry is “inactive”.

Regarding `CC(C)OCCCNC(=O)C1CC(=O)N(C2CCCCCCC2)C1` (configuration not stated), the activity change, negative = inhibition entry is “inactive”.

As for `Fc1cccc(/C=N\N=C/c2cccc(F)c2)c1`, the activity change, negative = inhibition result was “inactive”.

Consider `O=c1c(-c2cc(F)cc(F)c2)nc2cnc(Oc3ccccc3)nc2n1C[C@H]1CCCO1`, for which the activity change, negative = inhibition entry was “inactive”.

With `COc1cccc(C2/C(=C(/O)c3ccc(F)cc3)C(=O)C(=O)N2CCN(C)C)c1` (configuration not stated), the activity change, negative = inhibition was 4.13% [at 7.66 µM].

As to `CC(=O)OCC(=O)[C@@]1(O)CCC2C3CCC4=CC(=O)CC[C@@]4(C)[C@]3(F)C(O)C[C@]21C` (some centres not stated), the activity change, negative = inhibition result is “inactive”.

With `CCCCNc1nc2ccccc2nc1NS(=O)(=O)c1cccs1`, the activity change, negative = inhibition result was “inactive”.

For the compound `COC(=O)CC1C(C)(C)C(OC(C)=O)C2CC3=C4CC(=O)OC(c5ccoc5)[C@]4(C)CCC3[C@@]1(C)C2=O` (some centres not stated), the activity change, negative = inhibition entry was “inactive”.

For the compound `CC(=O)Oc1c2c(c3c(c1CC=C(C)C)O[C@@]14C(=CC5CC1C(C)(C)OC4(C/C=C(\C)C(=O)O)C5=O)C3=O)OC(C)(CCC=C(C)C)C=C2` (some centres not stated), the activity change, negative = inhibition result was “inactive”.

For `Cc1nonc1NC(=O)c1ccccc1Br`, the activity change, negative = inhibition result is “inactive”.

For `CCOC(=O)Cc1csc(NC(=O)C(C)(C)C)n1`, the activity change, negative = inhibition result is “inactive”.

Take `C=C1C([C@@]2(C)C(OC(C)=O)CC(=O)O[C@@](C)(COC(C)=O)C2CC(=O)OC)C(OC=O)C(OC(=O)C(O)C(C)CC)[C@]2(C)C(c3ccoc3)CC(=O)C12O` (some centres not stated): the activity change, negative = inhibition result is “inactive”.

Regarding `COc1ccc(OC)c(NC(=O)CSc2nc(N)c(-c3ccccc3)c(=O)[nH]2)c1`, the activity change, negative = inhibition entry is “inactive”.

On to `Cc1c(S(=O)(=O)O)oc2c1C(=O)C(=O)c1c-2ccc2c1CCCC2(C)C`, for which the activity change, negative = inhibition result is “inactive”.

In the case of `COc1nc(Oc2ccc(=O)n(C)n2)nc(N(C)C)n1`, the activity change, negative = inhibition result is “inactive”.

Turning to `CCOC(=O)C1CCN(C(=O)Cc2c(C(=O)O)[nH]c3ccccc23)CC1`, the activity change, negative = inhibition entry was “inactive”.

On to `O=C(Oc1cc(OC(=O)c2ccccc2)c2c(c1)OC(c1ccc(OC(=O)c3ccccc3)c(OC(=O)c3ccccc3)c1)[C@@H](OC(=O)c1ccccc1)C2)c1ccccc1` (some centres not stated), for which the activity change, negative = inhibition entry was “inactive”.

Regarding `CCCCN(C)Cc1c(C)[nH]c2ccc(Cl)cc2c1=O`, the activity change, negative = inhibition result is “inactive”.

Take `CC1(C)OC2CC3C4CCC5=CC(=O)CCC5(C)C4(F)C(O)CC3(C)[C@]2(C(=O)CCl)O1` (some centres not stated): the activity change, negative = inhibition result was “inactive”.

On to `Cn1c(=O)c2cn(-c3cccc4ccccc34)cc2n(C)c1=O`, for which the activity change, negative = inhibition entry is “inactive”.

As for `Cc1cc(=O)n2nc(N3CCCC(C(=O)N4CCN(C)CC4)C3)sc2n1` (configuration not stated), the activity change, negative = inhibition result was “inactive”.

As for `O=C1OC(C(O)CO)C(O)=C1O` (configuration not stated), the activity change, negative = inhibition entry was “inactive”.

`C=CCn1c(CSc2nc3ccccc3s2)nnc1SCC(=O)NCc1ccco1`: the activity change, negative = inhibition entry is “inactive”.

On to `CC1(C)OC2CO[C@]3(COS(N)(=O)=O)OC(C)(C)OC3C2O1` (some centres not stated), for which the activity change, negative = inhibition result is “inactive”.

Turning to `COC(=O)[C@H](Cc1ccccc1)NC(=O)N1CC(C)OC(C)C1` (some centres not stated), the activity change, negative = inhibition entry was “inactive”.

Consider `Cc1nnc(SCc2cc(=O)[nH]c(N3CCN(Cc4ccccc4)CC3)n2)s1`, for which the activity change, negative = inhibition entry was “inactive”.

For `COC(=O)c1cccc(NC(=O)CSc2nc(C)cc(=O)[nH]2)c1`, the activity change, negative = inhibition result was “inactive”.

As to `O=C1CCC(=O)N1CCOP1(=O)COc2ccccc2OC1`, the activity change, negative = inhibition entry was “inactive”.

For `CCc1ccc2oc(=O)cc(CN3CCCCC3C)c2c1` (configuration not stated), the activity change, negative = inhibition result is “inactive”.
